Assay results as given in PubChem BioAssay (NCI).
The panel holds about 83,000 compounds, 20% with a hit somewhere; the sample as a whole holds those more often.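 How to read the values: 0–100, growth inhibition (40 = 60% inhibited); 0, no net growth; -100 to 0, cell death (-40 = 40% of starting cells died; -100 = all dead).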 Unmarked numbers belong to inactive results. Active and inactive are the calls of the source. The calls were made as follows: active = growth percent below 10; inactive = the rest.

Key:
Test in all cases: NCI-60 one-dose screen, 48 h (100 = growth as untreated, 0 = no growth, -100 = all killed)
Conditions in all cases: 10 µM
K-562 leukemia = tested on: K-562 leukemia
MALME-3M melanoma = tested on: MALME-3M melanoma
MDA-MB-231 breast = tested on: MDA-MB-231 breast
RXF 393 renal = tested on: RXF 393 renal
SF-268 CNS = tested on: SF-268 CNS
SF-295 CNS = tested on: SF-295 CNS
SF-539 CNS = tested on: SF-539 CNS
UACC-257 melanoma = tested on: UACC-257 melanoma
M14 melanoma = tested on: M14 melanoma
HCT-15 colon = tested on: HCT-15 colon

Structure (SMILES): CC1(C)N=C(N)N=C(N)N1c1ccc(CCc2ccccc2)c(Cl)c1
- growth (K-562 leukemia): 11.2%
- growth (MALME-3M melanoma): 43.3%
- growth (MDA-MB-231 breast): 39.7%
- growth (RXF 393 renal): 44%
- growth (SF-268 CNS): 21.1%
- growth (SF-295 CNS): 17.7%
- growth (SF-539 CNS): 21.8%
- growth (UACC-257 melanoma): 3.1% (active)
- growth (M14 melanoma): 20.5%
- growth (HCT-15 colon): 39.7%

Structure (SMILES): CCOC(=O)N1C/C(=C/c2ccc(Cl)cc2)C(=O)/C(=C/c2ccc(Cl)cc2)C1
- growth (K-562 leukemia): 3.7% (active)
- growth (MALME-3M melanoma): 84.9%
- growth (MDA-MB-231 breast): 68.3%
- growth (RXF 393 renal): 47.4%
- growth (SF-268 CNS): 52.3%
- growth (SF-295 CNS): 44.2%
- growth (SF-539 CNS): 98%
- growth (UACC-257 melanoma): 94.2%
- growth (M14 melanoma): 57.1%
- growth (HCT-15 colon): 34.3%

Structure (SMILES): CCOC(=O)N1C/C(=C/c2ccc(F)cc2)C(=O)/C(=C/c2ccc(F)cc2)C1
- growth (K-562 leukemia): 3.36% (active)
- growth (MALME-3M melanoma): -36.8% (active)
- growth (MDA-MB-231 breast): -2.86% (active)
- growth (RXF 393 renal): -83.4% (active)
- growth (SF-268 CNS): -12% (active)
- growth (SF-295 CNS): -22% (active)
- growth (SF-539 CNS): 3.86% (active)
- growth (UACC-257 melanoma): -14.7% (active)
- growth (M14 melanoma): -69% (active)
- growth (HCT-15 colon): -63.4% (active)

Structure (SMILES): Nc1c(C(=O)Nc2ccccc2Cl)sc2nc3c(cc12)C(=O)CCC3
- growth (K-562 leukemia): 24.9%
- growth (MALME-3M melanoma): 38.5%
- growth (MDA-MB-231 breast): 70.3%
- growth (RXF 393 renal): 61.7%
- growth (SF-268 CNS): 95.7%
- growth (SF-295 CNS): 14.7%
- growth (SF-539 CNS): 69.9%
- growth (UACC-257 melanoma): 42.9%
- growth (M14 melanoma): 50.2%
- growth (HCT-15 colon): 32.8%

Structure (SMILES): O=C1/C(=C\c2ccccc2)CN(C(=O)c2ccccc2)C/C1=C\c1ccccc1
- growth (K-562 leukemia): 2.41% (active)
- growth (MALME-3M melanoma): -37.5% (active)
- growth (MDA-MB-231 breast): 7.59% (active)
- growth (RXF 393 renal): -21.2% (active)
- growth (SF-268 CNS): 23.6%
- growth (SF-295 CNS): 15.7%
- growth (SF-539 CNS): 69.4%
- growth (UACC-257 melanoma): 4.53% (active)
- growth (M14 melanoma): -49.5% (active)
- growth (HCT-15 colon): -18.6% (active)

Structure (SMILES): N#CC1=C(Nc2ccccc2Cl)SC(c2ccccc2O)NC1=O (stereo not given)
- growth (K-562 leukemia): 102%
- growth (MALME-3M melanoma): 116%
- growth (MDA-MB-231 breast): 113%
- growth (RXF 393 renal): 121%
- growth (SF-268 CNS): 112%
- growth (SF-295 CNS): 113%
- growth (SF-539 CNS): 99.6%
- growth (UACC-257 melanoma): 37.1%
- growth (M14 melanoma): 109%
- growth (HCT-15 colon): 119%

Structure (SMILES): N#CSCC1CC(O)(c2ccccc2)CC(c2ccc(Cl)cc2)O1 (stereo not given)
- growth (K-562 leukemia): 44.8%
- growth (MALME-3M melanoma): 7.26% (active)
- growth (MDA-MB-231 breast): 60.8%
- growth (RXF 393 renal): 9.83% (active)
- growth (SF-268 CNS): 34.6%
- growth (SF-295 CNS): 46.6%
- growth (SF-539 CNS): 58.8%
- growth (UACC-257 melanoma): 87.8%
- growth (M14 melanoma): 9.35% (active)
- growth (HCT-15 colon): 58.8%

Structure (SMILES): CCN1CCCC1CNC(=O)c1ncc(-c2ccc(C(F)(F)F)cc2)c(NC2CCCCCC2)n1 (stereo not given)
- growth (K-562 leukemia): 8.32% (active)
- growth (MALME-3M melanoma): 54%
- growth (MDA-MB-231 breast): 67.3%
- growth (RXF 393 renal): 74.1%
- growth (SF-268 CNS): 86.8%
- growth (SF-295 CNS): 69.3%
- growth (SF-539 CNS): 94.7%
- growth (UACC-257 melanoma): -46.2% (active)
- growth (M14 melanoma): 26.1%
- growth (HCT-15 colon): 90.8%

Structure (SMILES): CCOCC(=O)C(C#N)c1ccc(Cl)c(Cl)c1 (stereo not given)
- growth (K-562 leukemia): 94.6%
- growth (MALME-3M melanoma): 106%
- growth (MDA-MB-231 breast): 105%
- growth (RXF 393 renal): 94.8%
- growth (SF-268 CNS): 106%
- growth (SF-295 CNS): 89.3%
- growth (SF-539 CNS): 94.8%
- growth (UACC-257 melanoma): 92%
- growth (M14 melanoma): 113%
- growth (HCT-15 colon): 89.9%

Structure (SMILES): O=C(O)CC(Cl)C(Cl)CC(=O)O (stereo not given)
- growth (K-562 leukemia): 103%
- growth (MALME-3M melanoma): 90.7%
- growth (MDA-MB-231 breast): 117%
- growth (RXF 393 renal): 127%
- growth (SF-268 CNS): 105%
- growth (SF-295 CNS): 92.7%
- growth (SF-539 CNS): 99.3%
- growth (UACC-257 melanoma): 92.2%
- growth (M14 melanoma): 102%
- growth (HCT-15 colon): 99.2%

Structure (SMILES): CCN(CC)CCNC(=O)c1ccc(NC(C)=O)cc1
- growth (K-562 leukemia): 99.2%
- growth (MALME-3M melanoma): 103%
- growth (MDA-MB-231 breast): 91.8%
- growth (RXF 393 renal): 109%
- growth (SF-268 CNS): 109%
- growth (SF-295 CNS): 104%
- growth (SF-539 CNS): 107%
- growth (UACC-257 melanoma): 117%
- growth (M14 melanoma): 109%
- growth (HCT-15 colon): 101%

Structure (SMILES): Cc1ccc(C)c(C(O)(c2cc(C)ccc2C)C2(O)CCCCC2)c1
- growth (K-562 leukemia): 87.3%
- growth (MALME-3M melanoma): 91.7%
- growth (MDA-MB-231 breast): 96.9%
- growth (RXF 393 renal): 91%
- growth (SF-268 CNS): 94.2%
- growth (SF-295 CNS): 95.9%
- growth (SF-539 CNS): 94.6%
- growth (UACC-257 melanoma): 102%
- growth (M14 melanoma): 98.6%
- growth (HCT-15 colon): 94.5%

Structure (SMILES): COc1ccc(/C=C2/CN(CCC#N)C/C(=C\c3ccc(OC)cc3)C2=O)cc1
- growth (K-562 leukemia): 1.95% (active)
- growth (MALME-3M melanoma): -44.7% (active)
- growth (MDA-MB-231 breast): -25.4% (active)
- growth (RXF 393 renal): -63% (active)
- growth (SF-268 CNS): 0.448% (active)
- growth (SF-295 CNS): -32.7% (active)
- growth (SF-539 CNS): 9.73% (active)
- growth (UACC-257 melanoma): 17.4%
- growth (M14 melanoma): 0.654% (active)
- growth (HCT-15 colon): 0.438% (active)
